# Where “and” joins values, the source holds several entries; their conditions need not be identical. Identical values can stand only once. Calls of active or inactive are those of the source. Rule as the data show it, unless noted: active = inhibition above about 80%; inactive = the rest.
# Experiments:
# [1] = sensitizers of A549 cells to miR-34 induction, primary screen, imaging, A549 dox-inducible miR-34, nuclei and caspase counts (AID 1347080;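 active = compounds whose cell count with miR-34 switched on is under 0.7 times the count with it off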); details: A549 miR-34 inducible, Hoechst nuclei count, 48 h
# [2] = survival rescue of mitochondrial mutant cells in low glucose, primary screen, MELAS cybrids, Rieske KO mouse fibroblasts, CellTiter-Glo (AID 1508586;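 active = mean z-score across replicates of 1.96 or higher in either the MELAS or the Rieske mutant cell line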;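 also: z relative to plate mean and SD of compound and empty wells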)
# [3] = LFS_MB_P medulloblastoma growth inhibition, cell-based, chromothripsis tumors, cisplatin or BGB combos (AID 1671449); details: LFS_MB_P medulloblastoma cells;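 also: cells exposed for 96 hours; 0% = vehicle DMSO and 100% = killing by high DMSO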
# [4] = HDN33 neuroblastoma growth inhibition, cell-based, chromothripsis tumors, cisplatin or BGB combos (AID 1671450); details: HDN33 neuroblastoma cells, stronger effect = higher value;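 also: cells exposed to compound for four days; 0% = vehicle DMSO and 100% = cell killing by high DMSO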
# [5] = ICB984 medulloblastoma cell growth inhibition, synergistic combos for chromothripsis tumors, cisplatin or BGB combos (AID 1671451; call rule not given here;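 also: cells exposed for 96 hours before readout; 0% = vehicle DMSO and 100% = killing by high DMSO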); details: ICB984 medulloblastoma cells, drug combinations, stronger effect = higher value
# [6] = LFS_MB_1R medulloblastoma cell growth inhibition, synergistic combos for chromothripsis tumors, cisplatin or BGB combos (AID 1671452); details: LFS_MB_1R medulloblastoma cells, stronger effect = higher value;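 also: cells exposed for 96 hours before readout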
# [7] = HTB85 osteosarcoma cell growth inhibition, synergistic combos for chromothripsis tumors, BGB or cisplatin IC20 combos (AID 1671453); details: HTB85 osteosarcoma cells, drug combinations, stronger effect = higher value;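 also: cells exposed for 96 hours before readout; 0% = vehicle DMSO and 100% = high DMSO killing control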
# [8] = CRL2098 osteosarcoma cell growth inhibition, synergistic combos for chromothripsis tumors, BGB or cisplatin IC20 combos (AID 1671454); details: CRL2098 osteosarcoma cells, drug combinations, stronger effect = higher value;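 also: cells exposed for 96 h before readout; 0% = vehicle DMSO and 100% = killing by high DMSO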
# [9] = HD-MB03 medulloblastoma cell growth inhibition, synergistic combos for chromothripsis tumors, BGB or cisplatin IC20 combos (AID 1671455; in the data active = inhibition above about 83%;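 also: 0% = vehicle DMSO and 100% = high DMSO as cytotoxic control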); details: HD-MB03 medulloblastoma cells, stronger effect = higher value
# [10] = UWB1.289 ovarian carcinoma cell growth inhibition, synergistic combos for chromothripsis tumors, BGB or cisplatin combos (AID 1671456); details: UWB1.289 ovarian carcinoma cells, stronger effect = higher value;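 also: cells exposed to compound for four days; 0% = vehicle DMSO and 100% = killing by high DMSO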
# [11] = LFS_MB_2R medulloblastoma cell growth inhibition, synergistic combos for chromothripsis tumors, cisplatin combos (AID 1671457); details: LFS_MB_2R medulloblastoma cells, stronger effect = higher value;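 also: cells exposed to compound for four days before readout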
# [12] = MDA-MB-436 breast carcinoma cell growth inhibition, synergistic combos for chromothripsis tumors, BGB or cisplatin combos (AID 1671458; call rule not given here;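 also: cells exposed for 96 hours; 0% = vehicle DMSO and 100% = killing by high DMSO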); details: MDA-MB-436 breast carcinoma growth inhibition, drug combinations, stronger effect = higher value
# [13] = UWB1.289_BRCA1 ovarian cancer growth, cell-based, BGB or cisplatin combinations (AID 1671459); details: UWB1.289 BRCA1 ovarian carcinoma, drug combinations, stronger effect = higher value
# [14] = human astrocyte viability loss, single and combined drugs, cytotoxicity control for chromothriptic childhood tumor combination screen, cell-based, BGB or cisplatin IC20 combos (AID 1671460); details: Human astrocytes, drug combinations, stronger effect = higher value;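 also: cells exposed to compounds for 96 hours before viability readout; 0% = vehicle and 100% = killing control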
# [15] = growth inhibition of BT084 medulloblastoma cells, cell-based, ICGC_MB145, cisplatin and BGB IC40 combos (AID 1671461); details: drug combinations, at 0.5 µM, stronger effect = higher value;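 also: cells exposed to drugs for 96 hours; 0% = vehicle DMSO and 100% = high DMSO full killing control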
# [16] = measured here: combination with BGB IC40, at 0.05 µM
# [17] = measured here: combination with cisplatin, at 0.5 µM
# [18] = measured here: combination with cisplatin, at 5 µM
smiles,measurement,setting,value
CCCCN(Cc1ccc(C(=O)NO)cc1)C(=O)Nc1ccccc1,fold change,"[1]; stronger effect = lower value, cell number ratio, induced over uninduced",0.983 (inactive)
same,fold change,[1]; measured here: relative caspase fold change +Dox/-Dox,0.418
same,cell count,"[1]; measured here: total cells with miR-34 induction, stronger effect = lower value",4530
same,cell count,[1]; measured here: total cells without miR-34 induction,4600
same,z-score,"[2]; MELAS cybrid survival, CellTiter-Glo 48 h, stronger effect = higher value",-0.565 (inactive)
same,z-score,"[2]; Rieske KO mouse fibroblast survival, CellTiter-Glo 72 h",1.2
same,inhibition,"[3]; at 0.5 µM, stronger effect = higher value",-20% (inactive) and -3.97% (inactive)
same,inhibition,"[3]; measured here: combination with BGB IC20, at 0.005 µM",-3.67% and 7.55%
same,inhibition,"[3]; measured here: combination with BGB IC40, at 0.005 µM",4.04% and -3.84%
same,inhibition,[3]; [16],40.8% and 5.09%
same,inhibition,"[3]; measured here: combination with cisplatin, at 0.5 µM, stronger effect = higher value",-30.1% and 27.1%
same,inhibition,"[3]; measured here: combination with cisplatin, at 5 µM, stronger effect = higher value",80.5% and 81.8%
same,inhibition,"[4]; BGB combo, at 5 µM",53.8% and 40.9%
same,inhibition,[4]; at 0.5 µM,23.8% (inactive) and 15.6% (inactive)
same,inhibition,"[4]; cisplatin combo, at 5 µM",52.4% and 49.4%
same,inhibition,"[4]; measured here: with BGB IC20 combination, at 0.5 µM",24.6% and 6.38%
same,inhibition,"[4]; measured here: with cisplatin IC20 combination, at 0.5 µM",17.1% and 28%
same,inhibition,"[4]; single agent, at 5 µM",52.1% and 51.6%
same,inhibition,"[5]; BGB IC20 combo, at 0.005 µM",-10.6% and 8.62%
same,inhibition,"[5]; BGB IC40 combo, at 0.005 µM",-48.5% and 3.88%
same,inhibition,"[5]; BGB IC40 combo, at 0.05 µM",19.3% and 30.6%
same,inhibition,[5]; at 0.5 µM,-22.3% (inactive) and 1.78% (inactive)
same,inhibition,"[5]; cisplatin combo, at 0.05 µM",16.1% and 28.6%
same,inhibition,"[5]; cisplatin combo, at 0.5 µM",-41.9% and 10.4%
same,inhibition,"[5]; cisplatin combo, at 5 µM",-6.73% and -20.8%
same,inhibition,"[5]; measured here: 5 uM single agent, at 5 µM",-6.18% and 2.93%
same,inhibition,[6]; at 0.5 µM,-0.52% (inactive) and 4.37% (inactive)
same,inhibition,[6]; [16],-26.5% and -6.78%
same,inhibition,[6]; [17],3.43% and 2.01%
same,inhibition,[6]; [18],21.2% and 8.3%
same,inhibition,[7]; at 0.5 µM,19.9% (inactive) and 9.96% (inactive)
same,inhibition,"[7]; measured here: with BGB IC20, at 0.5 µM",8.29% and 2.56%
same,inhibition,"[7]; measured here: with BGB IC20, at 5 µM",37.9% and 32.7%
same,inhibition,"[7]; measured here: with cisplatin IC20, at 0.5 µM",24.2% and 15.2%
same,inhibition,"[7]; measured here: with cisplatin IC20, at 5 µM",61.3% and 51.1%
same,inhibition,"[7]; single agent, at 5 µM",64% and 41.2%
same,inhibition,[8]; at 0.5 µM,-11.3% (inactive) and -33.3% (inactive)
same,inhibition,"[8]; measured here: combination with BGB at IC20, at 0.5 µM",5.14% and -65%
same,inhibition,"[8]; measured here: combination with cisplatin at IC20, at 0.5 µM",14.3% and -15.5%
same,inhibition,[9]; at 0.5 µM,14.8% (inactive) and 3.61% (inactive)
same,inhibition,"[9]; measured here: combo with BGB at IC20, at 0.5 µM",8.17% and 6.08%
same,inhibition,"[9]; measured here: combo with cisplatin at IC20, at 0.5 µM",19.9% and -1.69%
same,inhibition,[10]; at 0.5 µM,11.9% (inactive) and 3.45% (inactive)
same,inhibition,"[10]; measured here: inhibition with BGB combination, at 0.05 µM",1.66% and 3.63%
same,inhibition,"[10]; measured here: inhibition with cisplatin combination, at 0.05 µM",-1.43% and -3.86%
same,inhibition,[11]; at 0.5 µM,-2.85% (inactive) and 5.34% (inactive)
same,inhibition,[11]; [17],10.6% and 13.6%
same,inhibition,[11]; [18],66.3% and 45%
same,inhibition,[12]; at 0.5 µM,2.63% (inactive) and 5.38% (inactive)
same,inhibition,"[12]; measured here: BGB combination, at 0.5 µM",-2.67% and 11.6%
same,inhibition,"[12]; measured here: BGB combination, at 5 µM",10.7% and 17.3%
same,inhibition,"[12]; measured here: cisplatin combination, at 0.5 µM",0.872% and -0.512%
same,inhibition,"[12]; measured here: cisplatin combination, at 5 µM",26% and 22.1%
same,inhibition,"[13]; BGB combination, concentration series, at 5 µM",53.9% and 55%
same,inhibition,[13]; at 0.5 µM,11.3% (inactive) and 5.83% (inactive)
same,inhibition,"[13]; cisplatin combination, concentration series, at 5 µM",64.1% and 65%
same,inhibition,[14]; at 0.5 µM,12.4% (inactive) and -2.38% (inactive)
same,inhibition,"[14]; measured here: combo with BGB IC20, at 0.5 µM",32.5% and 11.7%
same,inhibition,"[14]; measured here: combo with cisplatin IC20, at 0.5 µM",10.7% and -23.3%
same,inhibition,[15],4.6% (inactive) and 18.3% (inactive)

# Reference: PubChem BioAssay
